Experimental data taken from PubChem BioAssay (Tox21).
Values joined by “and” are separate entries in the source; they are usually repeats but may differ in a detail not shown here. Equal entries are not always repeated. Records with an inconclusive call do not appear. Entries that show only a call come without a potency. A number with no mark means an inactive call. Active and inactive are the calls of the source. Calls come from the whole dose curve; as a rule, active = well fitted cell-killing curve with a large enough effect in the repeat runs; inconclusive = weak or mixed curves, or effect the other way; inactive = no such curve, though single readings can be large or run the other way.

Assay: qHTS assay to identify small molecule agonists of the RXR signaling pathway - cell viability counter screen (AID 1159529); note: nearly all actives have a fitted effect of over 50% in size;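 for activity change, negative = cytotoxicity: HEK 293T cells carrying an RXR-alpha UAS beta-lactamase reporter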
Settings: RXR-alpha-bla HEK293T viability, CellTiter-Glo, 16 h; series mostly up to 76.8 µM
Outline: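 HEK 293T RXRa-bla cells, 2% CS-FBS; 5 h settle; cpd 16 h 37 C, 5% CO2; CellTiter-Glo 30 min RT, luminescence. Tetraoctyl ammonium bromide as positive control.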
Potency is the fitted concentration of half-maximal effect.

Structure (SMILES) | Potency | activity change, negative = cytotoxicity
Nc1cc(Cl)ccc1Cl | inactive | 
CC(=O)[O-].CC(=O)[O-].CC(=O)[O-].[Sb+3] |  | 2.3% [at 2.72 µM]
CCN(CC)CCc1c[nH]c2ccccc12 | inactive | 
COc1ccc2c(c1OC)C(=O)O[C@@H]2[C@H]1c2cc3c(cc2CCN1C)OCO3 | inactive | 
CC(C)N(C(=O)SC/C(Cl)=C/Cl)C(C)C | inactive | 
CCOP(=S)(OCC)SC(CCl)N1C(=O)c2ccccc2C1=O (centres undefined) | inactive | 
Nc1ccccc1-c1ccccc1 | 21.7 µM (active) | 
O=C1C(Cl)=C(Cl)C(=O)C(Cl)=C1Cl | 38.9 µM (active) | 
CN1C(=O)[C@@H](NC(=O)c2cc3ccccc3[nH]2)N=C(c2ccccc2)c2ccccc21 | inactive | 
O=c1[nH]c2cc(Cl)ccc2n1C1CCNCC1 | inactive | 
N#CSCc1ccccc1 | inactive | 
CCCCCON=O | inactive | 
COc1ccc2[nH]cc(CCN(C(C)C)C(C)C)c2c1 | inactive | 
O=[N+]([O-])c1ccc(CCl)cc1 | inactive | 
CCCCN(CCCC)C(=S)S | inactive | 
[Cl-].[Cl-].[Sn+2] | inactive | 
CNC(=O)/C=C(\C)OP(=O)(OC)OC | inactive | 
COc1cnc(OC)n2nc(NS(=O)(=O)c3c(OCC(F)F)cccc3C(F)(F)F)nc12 | inactive | 
Oc1ccc(Cl)c(Cl)c1 | inactive | 
CC(=O)[O][Pb]([c]1ccccc1)([c]1ccccc1)[c]1ccccc1 | 2.45 µM (active) | 

Structure (SMILES) | Potency | activity change, negative = cytotoxicity
CCN(CC)Cc1nccn1-c1ccc([N+](=O)[O-])cc1C(=O)c1ccccc1Cl | inactive | 
CN=C=O | inactive | 
CNC(=O)O/N=C(\C)C(C)S(C)(=O)=O (centres undefined) | inactive | 
C=CC(=O)[O][Sn]([CH2]CCC)([CH2]CCC)[CH2]CCC | 1.38 µM (active) | 
CC(=O)[O-].CC(=O)[O-].O.O.O.[Pb+2] | inactive | 
CNC(=O)Oc1cc(C)cc(C(C)C)c1 | inactive | 
CSSC | inactive | 
C[C@]12CC[C@H]3[C@@H](CCC4=CC(=O)CC[C@@H]43)[C@@H]1CC[C@@H]2OC(=O)CCc1ccco1 | 23.9 µM (active) | 
CCn1cc[n+](C)c1 (tested in a mixture with another compound) | inactive | 
CCNc1nc(NC(C)C(C)C)nc(SC)n1 (centres undefined) | inactive | 
COC(=O)/C=C(\C)OP(=O)(OC)OC | inactive | 
COP(=S)(NC(C)C)Oc1ccc(C)cc1[N+](=O)[O-] (centres undefined) | inactive | 
CCOP(=O)(OCC)Oc1cc(C)nc(C(C)C)n1 | inactive | 
CN(C)C(=S)SSC(=S)N(C)C | 272 nM (active) and 692 nM (active) and 268 nM (active) | 
CCNS(=O)(=O)C(F)(F)C(F)(F)C(F)(F)C(F)(F)C(F)(F)C(F)(F)C(F)(F)C(F)(F)F | inactive | 
O=S(=O)(O)F | inactive | 
Clc1ccc(C2(Cn3cncn3)OCCO2)c(Cl)c1 | inactive | 
ClC1(Cl)C2(Cl)C3(Cl)C4(Cl)C(Cl)(Cl)C5(Cl)C3(Cl)C1(Cl)C5(Cl)C24Cl (centres undefined) | inactive | 
CCCCn1cc[n+](C)c1.[Cl][Fe-]([Cl])([Cl])[Cl] | inactive | 
